# Assay outcomes from PubChem.
# FBW7 act: human FBW7 E3 ligase activation, primary screen | 650,000 tested, 0.13% active | normalized activity (activation), % at 26.1 µM | AlphaScreen FBW7–phospho-cyclin E peptide binding, activator screen; in the data active means normalized activity above about 1.9%;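 further: purified mutant Fbw7 with reduced substrate affinity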
# GPR151 ag: activators of human GPR151; Q8TDV0; PathHunter beta-arrestin GPR151 cells, luminescence; activation, % at 11.2 µM; 650,000 tested, 1% active; in the data active means activation above about 4.9%;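 further: 0% = median of compound wells and 100% = cells with positive control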
# TEAD-YAP inh: TEAD-YAP interaction inhibition; HEK-TIYL cells, TEAD-Gal4/YAP UAS-luciferase luminescence; inhibition, % at 9.12 µM; 640,000 tested, 1.4% active; in the data active means inhibition above about 32%;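 further: 0% = median of test compound wells and 100% = reference inhibitor wells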
# MITF inh: human MITF inhibition, primary screen; 650,000 tested, 0.91% active; inhibition, % at 2.6 µM; AID 1259374; AlphaScreen MITF homodimerization, bead proximity signal; in the data active means inhibition above about 50%;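 further: 0% = vehicle wells with protein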
# Target sequence (O75030 whole entry, looked up): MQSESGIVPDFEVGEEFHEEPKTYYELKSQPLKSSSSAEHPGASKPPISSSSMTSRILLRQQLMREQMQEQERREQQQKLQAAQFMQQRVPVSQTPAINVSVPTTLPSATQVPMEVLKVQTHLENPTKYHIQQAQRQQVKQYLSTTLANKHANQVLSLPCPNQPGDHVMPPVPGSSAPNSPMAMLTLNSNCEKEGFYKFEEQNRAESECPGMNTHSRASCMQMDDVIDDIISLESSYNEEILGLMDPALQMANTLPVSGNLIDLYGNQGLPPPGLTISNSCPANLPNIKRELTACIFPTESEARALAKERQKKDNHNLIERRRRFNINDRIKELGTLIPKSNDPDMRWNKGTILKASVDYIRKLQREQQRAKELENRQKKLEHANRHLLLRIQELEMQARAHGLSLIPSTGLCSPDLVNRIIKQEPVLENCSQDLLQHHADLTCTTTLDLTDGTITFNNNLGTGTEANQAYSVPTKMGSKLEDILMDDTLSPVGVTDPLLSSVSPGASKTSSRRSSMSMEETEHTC
# * marks the source's active call; other numbers are inactive results; . = not tested or not shown. This is a sample that favours compounds with a hit; in the whole collection about 3.4% have one here.
SMILES,FBW7 act,GPR151 ag,TEAD-YAP inh,MITF inh
CC(=O)NC(c1ccc([N+](=O)[O-])cc1)c1ccc2cccnc2c1O (configuration not stated),0,2,84*,-21
O=C(O)c1ccc([C@@H]2Nc3c(F)cccc3[C@@H]3C=CC[C@@H]32)cc1,-1,1,2,70*
NC(=O)c1sc2nc3c(c(-c4cccs4)c2c1N)CCC3,0,-1,44*,3
C/C(=N\NC(=O)COc1cccc(C)c1C)c1ccc(Br)s1,0,3,-7,9
O=S1(=O)c2cccc3cccc(c23)N1Cc1cccc(Br)c1,0,-1,-8,-6
O=C(Nc1ccccc1Br)c1cc([N+](=O)[O-])ccc1N1CCOCC1,0,1,50*,-9
CCn1c(=O)n(CC(=O)NCC2COc3ccccc3O2)c(=O)c2ccccc21 (configuration not stated),0,-1,-2,6
Cc1ccc(NC(=O)NC(=O)CN2C(=O)NC(C)(c3ccc([N+](=O)[O-])cc3)C2=O)c(C)c1 (configuration not stated),0,-1,3,-2
COc1ccc(NC(=O)C(=O)NCC2CCCN2S(=O)(=O)c2ccc(C)cc2)cc1 (configuration not stated),0,2,61*,-15
CCc1c(C)nc2c(C(=O)NCCc3ccccc3)c[nH]n2c1=O,0,4,3,1
CC1CCC(C(C)C)C(OC(=O)c2cc([N+](=O)[O-])ccc2Cl)C1 (configuration not stated),5.5*,3,3,-5
COCCCNC(=O)c1c(NC(=O)Cc2coc3ccc(C)cc23)sc2c1CCCC2,0,2,48*,9
N#CC1=C(SCC(=O)Nc2ccc(Cl)c(Cl)c2)NC(=O)CC1c1cccs1 (configuration not stated),0,1,59*,50
COc1ccc2oc(-c3ccc(Cl)cc3)cc(=O)c2c1,0,0,-29,5
COc1cc2c(-c3ccccc3)c(C)oc2cc1CN1CCc2nncn2CC1,0,1,7,14
FC(F)(F)C(Sc1ccccc1)=C(Sc1ccccc1)Sc1ccccc1,0,1,-8,-13
CCOC(=O)C(=Cc1cccc([N+](=O)[O-])c1)C(=O)OCC,0,0,6,2
COc1ccc(OC)c(NC(=O)c2cnc(N3CCN(c4ccccc4OC)CC3)c3ccccc23)c1,0,-1,40*,-5
CCCCC[C@@H](O)CC[C@H]1[C@H](O)CC(=O)[C@@H]1CCCCCCC(=O)O,.,2,.,22
CCC(=O)/C=C1/Sc2ccc(OC)cc2N1CC,0,-1,8,3
Cc1ccc(C(=O)NCCOc2ccccc2)cc1,0,-6,73*,3
C[C@H](NC(=O)N1CCC2(CC1)NCCc1c2[nH]c2ccc(Cl)cc12)c1ccccc1,0,0,37*,6
CCCN1CCSC1=Nc1cccc(S(=O)(=O)N(C)C)c1,0,-1,-1,10
CCOc1ccc(Nc2nc(-c3c(C)nc4cc(C)ccn34)cs2)cc1,0,2,67*,0
CCC(C)C(=O)Nc1nc2c(s1)C(=O)CC(C(=O)NCc1cc(F)c(F)c(F)c1)C2 (configuration not stated),0,-1,8,13
SMILES,FBW7 act,GPR151 ag,TEAD-YAP inh,MITF inh
Cc1cc(C(F)(F)F)c(C#N)c(SCC(=O)Nc2ccc(F)cc2)n1,0,0,-12,4
COc1cccc(CN2CCN(Cc3ccco3)CC2)c1OC,0,-2,-7,42
Cc1ccc2nc(NC(=O)C3=COCCO3)sc2c1,0,-11,66*,9
Cc1ccc(N2C(=O)/C(=C/c3ccc([N+](=O)[O-])cc3)N=C2c2ccccc2)c(C)c1,0,-1,1,7
COc1ccc(CCNC(=O)c2ccc3c(c2)CC(c2nc4ccc(-c5ccnc(N)n5)cc4[nH]2)CO3)cc1 (configuration not stated),5.8*,0,41*,-9
COc1ccccc1CNc1ccc(C(=O)Nc2ccc(C(C)C)cc2)cc1[N+](=O)[O-],0,0,-8,-2
COc1ccc2c(c1)C(C)=CC(C)(C)N2C(=O)CCl,0,1,35*,-5
CCc1sc2nc[nH]c(=O)c2c1-c1ccccc1,1,2,4,-51
Nc1ccc2nc(-c3cccc(O)c3)[nH]c2c1,0,-3,42*,-3
CCc1c(C)sc(NC(=O)C2CC2c2ccccc2)c1C(N)=O (configuration not stated),0,4,33*,9
O=C(Oc1ccc(-c2ccccc2)cc1)c1cccc2c1NC(C(=O)O)C1CC=CC21 (configuration not stated),0,0,-15,51*
Cc1c(C(=O)Nc2ccc(F)cc2F)sc2ncnc(N3CCCCC3)c12,0,1,-12,-8
COCCNc1ccc2ncc(-c3ccc(O)cc3)n2n1,0,1,58*,-22
O=C(Nc1ccc(N2CCOCC2)cc1)c1csc(Br)n1,0,-10,52*,19
Nc1ccc2oc(-c3ccc4nc[nH]c4c3)nc2c1,0,-6,61*,6
Cc1ccc(S(=O)(=O)Nc2nc3ccccc3nc2Nc2cccc(N(C)C)c2)cc1,0,0,35*,12
CC(=O)N(/C=C1\Sc2ccccc2C1=O)c1ccc(C(=O)O)cc1,0,-4,-5,13
COc1ccc(OC)c(-c2nc(Nc3ccccc3F)sc2CC(=O)O)c1,0,0,-14,3
Nc1cccc2c1C(=O)N(C(=O)c1nc(-c3ccccc3)n(-c3ccccc3)n1)C2=O,0,-1,-4,-8
Cc1ccc(/C=C2/SC(N3CCN(C)CC3)=NC2=O)cc1,0,-1,3,58*
COc1ccc2c(c1)OC/C(=C\c1ccc(OC)c(O)c1)C2=O,1,0,42*,1
COC(=O)[C@@H](NC(=O)CCC1(Cc2ccco2)CCC(=O)N1)c1ccccc1 (some centres not stated),0,-2,-37,-7
Cc1cnc(Nc2ccc(N3CCOCC3)cc2)nc1Nc1ccccc1,0,1,63*,30
N#Cc1cc(-c2ccnc(Nc3ccc(-n4cnc(-c5ccccn5)n4)cc3)n2)cc(N2CCCC(O)C2)c1 (configuration not stated),0,1,50*,9
O=[N+]([O-])c1nn(-c2ccc(Cl)cc2)n(O)c1=Nc1ccccc1,0,0,62*,0
SMILES,FBW7 act,GPR151 ag,TEAD-YAP inh,MITF inh
C=CCc1ccccc1OCC(=O)N/N=C/c1ccccc1,0,0,51*,-6
CC(C)C(NC(=O)CN(c1ccccc1Br)S(C)(=O)=O)C(C)C,2.4*,0,-14,22
O=C(Nc1nnc(SCc2cccc(C(F)(F)F)c2)s1)C1CC1,0,2,1,9
Cc1ccc(-c2c(N3CCN(c4ccccc4F)CC3)c(=O)c2=O)cc1,0,3,0,-10
COC(=O)CN(c1cc(OC)ccc1OC)S(=O)(=O)c1ccc(C)cc1,0,2,44*,3
CCCNc1nc(N2CCOCC2)nc2c1ncn2-c1ccsc1,-1,-1,50*,20
